L3MBTL1 inh: inhibitors of human L3MBTL1; Q9Y468; AlphaScreen L3MBTL1–H3K9me1 peptide binding; Potency, µM (series often up to 57.1 µM), for the others: top-dose activity, negative = inhibition, usual class: inhibitors; 0.66% of 230,000 active; further: on the % scale 0 is the no-effect control and ±100 the full control effect; nearly all actives have a fitted effect of over 60% in size
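AlphaScreen proximity signal between nickel-chelate acceptor and streptavidin donor beads (final 10 ug/mL) reports binding of 50 nM L3MBTL1 to 75 nM biotin-H3 K9me1 peptide; complex incubated with compounds 30 min at room temperature; cefsulodin titration as control.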
Sfp inh: inhibitors of Bacillus subtilis Sfp phosphopantetheinyl transferase | Q9F4F7 | Biochemical Sfp PPTase activity, qHTS | Potency, µM, for inactives: largest response in the series, negative = inhibition, most hits filed as inhibitors | 3.5% of 310,000 active | AID 1490;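 further: the enzyme is Sfp with the accession as filed and its product quenches rhodamine fluorescence; 0% = enzyme reaction without inhibitor and -100% = no enzyme wells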
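Reaction rates are the 30-min fluorescence difference (ex 525, em 598 nm) in wells containing 15 nM Sfp, 5 uM rhodamine-CoA and 12.5 uM BHQ-2-YbbR at pH 7.6 with 10 mM MgCl2.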
BAZ2B block: blocks human BAZ2B. AlphaScreen BAZ2B-H3K14Ac peptide displacement. Potency, µM (titrated, usually from 114 µM), without a hit: top-dose activity change, negative = inhibition, actives largely listed as inhibitors. AID 504333. 4.4% of 360,000 active. Q9UIF8; further: on the % scale 0 is the no-effect control and ±100 the full control effect; nearly all actives have a fitted effect of over 60% in size
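AlphaScreen displacement: compounds (up to 110uM) incubated 30 min at room temperature with a preformed 50 nM BAZ2B/50 nM biotinylated H3K14Ac peptide complex in PBS pH 7.4 with Tween-20. Donor and acceptor beads at 10 ug/mL final added, 20 min light-protected before reading.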
JMJD2A Tudor: JMJD2A Tudor domain (human) inhibition | Potency, µM (titrated, usually from 114 µM), without a hit: top-dose activity change, negative = inhibition, actives largely listed as inhibitors | 4.4% of 390,000 active | AlphaScreen JMJD2A-Tudor / H3K4me3 peptide binding | AID 504339; further: on the % scale 0 is the no-effect control and ±100 the full control effect; nearly all actives have a fitted effect of over 50% in size
HP1b binding inh: HP1-beta chromodomain-methylated histone interaction inhibition; P83916; Potency, µM (series often up to 114 µM), for the others: at the highest dose activity change, negative = inhibition, actives largely listed as inhibitors; 0.56% of 390,000 active; AlphaScreen HP1-beta / biotin-H3K9me3 peptide binding; further: nearly all actives have a fitted effect of over 70% in size
Target sequence (P83916 whole entry, looked up): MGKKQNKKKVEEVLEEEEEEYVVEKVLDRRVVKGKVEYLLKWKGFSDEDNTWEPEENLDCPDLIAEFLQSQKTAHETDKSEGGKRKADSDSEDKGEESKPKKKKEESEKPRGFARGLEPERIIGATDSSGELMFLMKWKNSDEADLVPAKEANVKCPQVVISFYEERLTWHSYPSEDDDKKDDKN
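AlphaScreen: HP1-beta (50 nM) preformed 30 min with biotin-H3(1-18)K9me3 peptide (50 nM) in PBS pH 7.4, 0.01% Tween-20. Compound added for 30 min at RT, then streptavidin donor/nickel chelate acceptor beads (10 ug/mL) for 30 min.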
G9a inh: inhibitors of human histone lysine methyltransferase G9a. 8.8% of 350,000 active. Potency, µM (doses to about 102 µM), without a hit: at the top dose activity, negative = inhibition, most hits filed as inhibitors. Q96KQ7. G9a H3K9 monomethylation, AlphaScreen, 2 h. AID 504332; further: on the % scale 0 is the no-effect control and ±100 the full control effect; nearly all actives have a fitted effect of over 75% in size
Target sequence (Q96KQ7 913-1193 limits assumed): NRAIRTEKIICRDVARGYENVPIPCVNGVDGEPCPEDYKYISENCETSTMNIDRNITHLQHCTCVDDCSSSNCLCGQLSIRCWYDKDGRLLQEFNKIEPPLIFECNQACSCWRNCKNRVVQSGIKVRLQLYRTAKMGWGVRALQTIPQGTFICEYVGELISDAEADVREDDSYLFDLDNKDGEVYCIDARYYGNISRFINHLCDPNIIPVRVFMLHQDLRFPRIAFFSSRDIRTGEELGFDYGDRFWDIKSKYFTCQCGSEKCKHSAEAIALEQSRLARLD
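Chemiluminescent proximity detection of H3K9 monomethylation, read after 10 min bead incubation in the dark. Reaction: 20 nM G9a, 500 nM biotin-H3K9 peptide, 20 uM SAM cofactor, 2 h, room temperature, following 15 min enzyme-compound preincubation.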
An asterisk follows results filed as active; ? = inconclusive; . = not tested or not shown; [ ] = another dose, or the depositor's remark. Compounds with a hit are over-represented: about 12% of the library has one in this group of screens. The call rests on the fitted dose curve; in most records, active means well fitted curve in the direction sought with a large enough effect; inconclusive means small, poorly fitted or top-dose-only effect, or another doubt; inactive means no such curve, though single readings can be large; an effect the other way counts as inactive or inconclusive. Potency means the concentration at half of the fitted maximal effect.

SMILES | L3MBTL1 inh | Sfp inh | BAZ2B block | JMJD2A Tudor | HP1b binding inh | G9a inh
CCOc1ccc(OCCCC(=O)N(C)CC(=O)Nc2ccc(N3CCOCC3)cc2)cc1 | -1.2% | . | -4.7% | -18.5% | -9.0% | 35.5µM*
COc1cc(S(=O)(=O)N2CCN(Cc3ccccc3)CC2)ccc1Br | -3.9% | 0.1% | 4.2% | -11.5% | 18.4% | 44.7µM*
CCOc1cc(C(=O)NCc2nc(-c3cccc(C)c3)no2)cc(OCC)c1OCC | . | . | -1.7% | -16.0% | 2.9% | -4.3%[59 µM]
Cc1ccc(S(=O)(=O)N2CCCc3cc(NS(=O)(=O)c4cc(F)ccc4F)ccc32)cc1 | . | . | 0.7% | -20.2% | 63.5% | 3.1%[59 µM]
Cc1cccc(-n2nc([N+](=O)[O-])c(=NCc3cccnc3)n2O)c1 | -7.2% | 15.2% | -12.6% | -20.9% | 11.4% | .
CCOC(=O)c1cnc2nc(NCc3cccc(Br)c3)[nH]n2c1=O | . | . | -17.3% | -19.1% | 27.6% | ?
C/C(CCC(=O)OC[C@@H]1O[C@H](C#Cc2ccccc2)C=C[C@@H]1Oc1ccc(C)cc1)=N/O[C@@H](C)c1cn([C@H](CO)Cc2ccccc2)nn1 | . | 12.7% | . | . | . | .
CC(OC(=O)c1ccc2c(c1)C(=O)N(Cc1ccncc1)C2=O)C(=O)Nc1cccc(Cl)c1Cl (stereo not drawn) | 7.7% | -5.7% | -0.5% | -28.2% | -5.1% | 89.1µM*
C=CCN(C(=O)CSC1=NC(=O)CN1C(C)=O)c1nc(C)c(-c2ccccc2)s1 | . | -5.1% | 35.5µM* | ? | 7.7% | 39.8µM*
COc1cccc(CN(C)C(=O)CNC(=O)c2ccc(-c3ccccc3)cc2)c1OC | . | -2.1% | -0.3% | -21.2% | -0.3% | 44.7µM*
c1ccc2c(c1)nc(-c1ccncc1)n2CCNc1nc(CN2CCCCC2)cs1 | -0.8% | -19.9% | -36.1% | -9.2% | 38.3% | 50.1µM*
O=C(O)c1cccc(-n2cnc3cccnc32)c1 | . | . | 3.0% | 3.7% | 44.5% | 11.8%[59 µM]
CCCCc1ccc(-c2nc(N)n[nH]2)cc1 | 2.4% | 11.0% | -2.8% | -12.9% | 24.4% | 0.3%
Cc1cc(-c2n[nH]c(=S)n2/N=C/c2cccs2)n[nH]1 | -4.1% | -2.2% | -38.3% | 6.31µM* | 7.2% | 0.355µM*
O=c1oc2ccccc2cc1-c1nc2c(s1)CCc1ccccc1-2 | 53.7% | 7.94µM* | 47.1% | 66.2%[57.1 µM] | 86.5%[57 µM] | -19.4%[59 µM]
Cc1cccc(C(=O)N2CCc3cc(-c4csc(NC(=O)CN5CCCC5)n4)ccc32)c1 | . | -16.7% | ? | ? | -13.3% | ?
CCOC(=O)C1=C(CN2CCC(C(=O)OCC)CC2)NC(=O)NC1c1ccc(Cl)cc1 (stereo not drawn) | . | . | . | -33.7% | 15.9% | -41.9%[59 µM]
COc1cccc(-c2cncnc2Nc2ccc(F)cc2)c1 | . | 79.4µM* | . | . | . | 3.3%[0.501 µM]
CC(=O)C(=Nc1ccc(Cl)cc1Cl)NNc1cccc(Cl)c1 | . | 3.1% | 14.1µM* | 56.2µM* | ? | ?
COc1cccc(C(=O)NC(c2ccccc2)C2CCCC2)c1 (stereo not drawn) | 0.8% | 13.7% | 1.2% | 22.4µM* | 1.1% | 3.2%
CC(=N\O)/C(CN(C)C)=N/O | . | -23.1% | 0.4% | 79.4µM* | 24.0% | ?
CCn1cc(C(=O)O)c(=O)c2cc(F)c(N3CCN(C(=O)Nc4ccccc4)CC3)cc21 | -2.3% | 2.4% | -6.7% | 22.4µM* | 16.1% | 39.8µM*
CS(=O)(=O)C1=NN2C(=N)/C(=C\c3ccc(OC(=O)c4ccco4)cc3)C(=O)N=C2S1 | . | -21.8% | 50.1µM* | -10.7% | 26.2% | 44.7µM*
CCCCNC(=O)CCCN1C(=O)CCn2nc(-c3cccn3C)cc21 | . | . | -27.1% | -30.7% | -10.5%[57 µM] | 4.2%[59 µM]
COc1cc(NC(=O)c2ccc(-c3nc(CSc4ccccc4)c(C)o3)cc2)cc(OC)c1 | . | . | -17.6% | -24.8% | 23.0% | -38.7%[59 µM]
CCN(CC)c1ccc(NC(=O)Cn2nc(C)n3cccc3c2=O)c(C)c1 | . | . | -1.7% | -3.3% | 37.2% | -31.1%[59 µM]
